For nine molecules, growth inhibition results are on record in PubChem BioAssay (NCI).

Experiment [1] is described as follows: NCI Yeast Anticancer Drug Screen. Data for the rad50 strain (AID 155).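 Note: 0% = growth of vehicle-only cultures of the same strain.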 The note with it: S. cerevisiae rad50 strain growth inhibition, hits give high values. The essentials:
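Genetically altered yeast (DNA repair pathway); compound treatment; growth inhibition vs vehicle ctrl.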

The nature of experiment [2]: NCI Yeast Anticancer Drug Screen. Data for the mec2-1 strain (AID 157). The note with it: S. cerevisiae mec2-1 strain, hits give high values. The essentials:
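Vehicle-treated cultures served as reference for growth inhibition of compound-exposed mec2-1 yeast.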

Experiment [3] in a line: NCI Yeast Anticancer Drug Screen. Data for the sgs1 mgt1 strain (AID 161).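 Note: 0% = growth of cultures given vehicle only.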 Particulars: S. cerevisiae sgs1 mgt1 strain, hits give high values. The procedure, abridged:
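Read-out: growth inhibition vs vehicle controls. Cells: mutant yeast strain deficient in DNA damage repair.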

Experiment [4] can be described thus: NCI Yeast Anticancer Drug Screen. Data for the cln2 rad14 strain (AID 165).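 Note: 0% = growth equal to vehicle treated cultures.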 The note with it: S. cerevisiae cln2 rad14 strain, hits give high values. The essentials:
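Each compound was tested on cln2 rad14 yeast. Inhibition of growth was calculated against vehicle-exposed controls.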

Experiment [5] can be described thus: NCI Yeast Anticancer Drug Screen. Data for the bub3 strain (AID 167). Particulars: S. cerevisiae bub3 mutant strain, hits give high values. The procedure, abridged: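 Yeast carrying a defined mutation is treated with each compound, and growth is compared with that of vehicle-exposed cells to give inhibition.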
The nature of experiment [6]: NCI Yeast Anticancer Drug Screen. Data for the mlh1 rad18 strain (AID 175). Particulars: S. cerevisiae mlh1 rad18 strain growth inhibition, hits give high values. The essentials:
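Vehicle-treated cultures served as the reference for growth inhibition in a yeast strain carrying DNA damage repair alterations exposed to each compound.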

Where [7] appears, read: at 5.0 µM (retest, dose inferred, filed as 0.5).
The mark [8] stands for this setting: at 50.0 µM (retest, dose inferred, filed as 5.0).

The panel holds about 79,000 compounds, 15% with a hit somewhere; the sample as a whole holds those more often. A number with no mark means an inactive call. The source made the active and inactive calls. Cut-off read from the data, not from the text of the source: active = growth inhibition above about 70%; inactive = the rest.

For `CC(C)(C)c1cc2c(c(C(C)(C)C)c1O)CC(=O)O2`, the growth inhibition in experiment [1] (setting [7]) was -6%; in experiment [1] (setting [8]), 74% (active); in experiment [1] (at 50.0 µM), 27.7%; in experiment [2] (setting [7]), -18%; in experiment [2] (setting [8]), 85% (active); in experiment [2] (at 50.0 µM), 45.5%. Moreover, the growth inhibition was -37% in experiment [3] (setting [7]); 77% (active) in experiment [3] (setting [8]); 57.8% in experiment [3] (at 50.0 µM); 23% in experiment [4] (setting [7]); 64% in experiment [4] (setting [8]); 53.8% in experiment [4] (at 50.0 µM). Besides, the growth inhibition was -32% in experiment [5] (setting [7]); 97% (active) in experiment [5] (setting [8]); 72.5% (active) in experiment [5] (at 50.0 µM); -3% in experiment [6] (setting [7]); 84% (active) in experiment [6] (setting [8]); 73.9% (active) in experiment [6] (at 50.0 µM).
In the case of `O=[N+]([O-])c1ccc(-c2nc(/C=N/N3CCCCC3)cs2)o1`, the growth inhibition in experiment [1] (setting [7]) was 12%; in experiment [1] (setting [8]), 57%; in experiment [1] (at 50.0 µM), 69.7%; in experiment [2] (setting [7]) it was 1%; in experiment [2] (setting [8]), 26%; in experiment [2] (at 50.0 µM), 43.5%. Further, the growth inhibition is 17% in experiment [3] (setting [7]); 76% (active) in experiment [3] (setting [8]); 84.5% (active) in experiment [3] (at 50.0 µM); -7% in experiment [4] (setting [7]); 32% in experiment [4] (setting [8]); 42.4% in experiment [4] (at 50.0 µM). Also, the growth inhibition in experiment [5] (setting [7]) is -1%; in experiment [5] (setting [8]) it was 3%; in experiment [5] (at 50.0 µM), 15.2%; in experiment [6] (setting [7]) it was 16%; in experiment [6] (setting [8]) it was 64%; in experiment [6] (at 50.0 µM), 66.5%.
As to `CCCCCCCCCC(=O)CC(=O)c1c(O)cccc1O`, the growth inhibition in experiment [1] (setting [7]) is 33%; in experiment [1] (setting [8]), 83% (active); in experiment [1] (at 50.0 µM), 86% (active); in experiment [2] (setting [7]), 20%; in experiment [2] (setting [8]) it was 92% (active); in experiment [2] (at 50.0 µM), 90.3% (active). The growth inhibition was 52% in experiment [3] (setting [7]); 96% (active) in experiment [3] (setting [8]); 90.5% (active) in experiment [3] (at 50.0 µM); 22% in experiment [4] (setting [7]); 83% (active) in experiment [4] (setting [8]); 88.9% (active) in experiment [4] (at 50.0 µM). In addition, the growth inhibition in experiment [5] (setting [7]) is 42%; in experiment [5] (setting [8]) it was 94% (active); in experiment [5] (at 50.0 µM), 87.3% (active); in experiment [6] (setting [7]), 40%; in experiment [6] (setting [8]), 95% (active); in experiment [6] (at 50.0 µM), 86.2% (active).
Regarding `O=C(NC1=C(Cl)C(=O)c2ccccc2C1=O)C(=O)C(C(=O)c1ccc2ccccc2c1)C1OC(=O)c2ccccc21` (configuration not stated), the growth inhibition in experiment [1] (setting [7]) was 33%; in experiment [1] (setting [8]) it was 85% (active); in experiment [1] (at 50.0 µM), 89.8% (active); in experiment [2] (setting [7]), 16%; in experiment [2] (setting [8]), 59%; in experiment [2] (at 50.0 µM), 63.5%. Further, the growth inhibition in experiment [3] (setting [7]) was 30%; in experiment [3] (setting [8]), 98% (active); in experiment [3] (at 50.0 µM) it was 88.5% (active); in experiment [4] (setting [7]), 20%; in experiment [4] (setting [8]) it was 95% (active); in experiment [4] (at 50.0 µM), 88.1% (active). Also, the growth inhibition is 22% in experiment [5] (setting [7]); 99% (active) in experiment [5] (setting [8]); 85.3% (active) in experiment [5] (at 50.0 µM); 26% in experiment [6] (setting [7]); 83% (active) in experiment [6] (setting [8]); 88.8% (active) in experiment [6] (at 50.0 µM).
For `Cc1cccc2c1Oc1ccccc1C2N1C(=O)/C(=C/c2cccs2)SC1=S` (configuration not stated), the growth inhibition is 1% in experiment [1] (setting [7]); 12% in experiment [1] (setting [8]); 51.8% in experiment [1] (at 50.0 µM); -23% in experiment [2] (setting [7]); 37% in experiment [2] (setting [8]); 53.8% in experiment [2] (at 50.0 µM). In addition, the growth inhibition was -6% in experiment [3] (setting [7]); 28% in experiment [3] (setting [8]); 88% (active) in experiment [3] (at 50.0 µM); -11% in experiment [4] (setting [7]); 1% in experiment [4] (setting [8]); 72.2% (active) in experiment [4] (at 50.0 µM). For the same molecule, the growth inhibition in experiment [5] (setting [7]) was -8%; in experiment [5] (setting [8]), -4%; in experiment [5] (at 50.0 µM) it was 26.4%; in experiment [6] (setting [7]), 2%; in experiment [6] (setting [8]), 45%; in experiment [6] (at 50.0 µM), 42.4%.
Turning to `NC(CCl)=NCC1C2CC3CC(C2)CC1C3` (configuration not stated), the growth inhibition in experiment [1] (setting [7]) was 14%; in experiment [1] (setting [8]), 99% (active); in experiment [1] (at 50.0 µM) it was 87.9% (active); in experiment [2] (setting [7]), 11%; in experiment [2] (setting [8]) it was 99% (active); in experiment [2] (at 50.0 µM) it was 90.2% (active). Also, the growth inhibition in experiment [3] (setting [7]) was 11%; in experiment [3] (setting [8]), 99% (active); in experiment [3] (at 50.0 µM), 90.8% (active); in experiment [4] (setting [7]) it was -3%; in experiment [4] (setting [8]) it was 99% (active); in experiment [4] (at 50.0 µM), 84.5% (active). Moreover, the growth inhibition in experiment [5] (setting [7]) is 10%; in experiment [5] (setting [8]), 98% (active); in experiment [5] (at 50.0 µM), 89.2% (active); in experiment [6] (setting [7]), 19%; in experiment [6] (setting [8]) it was 99% (active); in experiment [6] (at 50.0 µM), 89.9% (active).
As for `C/C(=N\OS(=O)(=O)O)SC1OC(CO)C(O)C(O)C1O` (configuration not stated), the growth inhibition is 3% in experiment [1] (setting [7]); -17% in experiment [1] (setting [8]); 3.1% in experiment [1] (at 50.0 µM); -2% in experiment [2] (setting [7]); -13% in experiment [2] (setting [8]); -4.8% in experiment [2] (at 50.0 µM). Also, the growth inhibition in experiment [3] (setting [7]) is -1%; in experiment [3] (setting [8]), 11%; in experiment [3] (at 50.0 µM) it was -7.4%; in experiment [4] (setting [7]), -16%; in experiment [4] (setting [8]), 18%; in experiment [4] (at 50.0 µM), -0.95%. The growth inhibition is -2% in experiment [5] (setting [7]); -3% in experiment [5] (setting [8]); -8.15% in experiment [5] (at 50.0 µM); 6% in experiment [6] (setting [7]); -3% in experiment [6] (setting [8]); -11% in experiment [6] (at 50.0 µM).
As to `CCC(C)Sc1nc2c([nH]1)c(=S)n(C)c(=O)n2C` (configuration not stated), the growth inhibition in experiment [1] (setting [7]) was 9%; in experiment [1] (setting [8]), 39%; in experiment [1] (at 50.0 µM), 87.7% (active); in experiment [2] (setting [7]), 20%; in experiment [2] (setting [8]), 52%; in experiment [2] (at 50.0 µM), 96% (active). Also, the growth inhibition in experiment [3] (setting [7]) is 5%; in experiment [3] (setting [8]), -19%; in experiment [3] (at 50.0 µM), 96.7% (active); in experiment [4] (setting [7]) it was -3%; in experiment [4] (setting [8]) it was 17%; in experiment [4] (at 50.0 µM) it was 23.9%. Also, the growth inhibition in experiment [5] (setting [7]) is 16%; in experiment [5] (setting [8]) it was 49%; in experiment [5] (at 50.0 µM), 95.7% (active); in experiment [6] (setting [7]), 1%; in experiment [6] (setting [8]), 24%; in experiment [6] (at 50.0 µM) it was 95.2% (active).
On to `CCCCCCCCCCCCCCCC[N+](C)(C)CCl`, for which the growth inhibition is 99% (active) in experiment [1] (setting [7]); 100% (active) in experiment [1] (setting [8]); 85.6% (active) in experiment [1] (at 50.0 µM); 99% (active) in experiment [2] (setting [7]); 100% (active) in experiment [2] (setting [8]); 89.7% (active) in experiment [2] (at 50.0 µM). Moreover, the growth inhibition in experiment [3] (setting [7]) was 99% (active); in experiment [3] (setting [8]), 100% (active); in experiment [3] (at 50.0 µM), 82.2% (active); in experiment [4] (setting [7]), 99% (active); in experiment [4] (setting [8]), 99% (active); in experiment [4] (at 50.0 µM), 89% (active). Moreover, the growth inhibition in experiment [5] (setting [7]) was 99% (active); in experiment [5] (setting [8]), 100% (active); in experiment [5] (at 50.0 µM), 87.3% (active); in experiment [6] (setting [7]), 99% (active); in experiment [6] (setting [8]), 100% (active); in experiment [6] (at 50.0 µM) it was 80.1% (active).
